This note sets out measurements from PubChem BioAssay (NCI).

The panel holds about 83,000 compounds, 20% with a hit somewhere; the sample as a whole holds those more often.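 96-well plates, one dose, 48 hours. Percent growth reported; active if below 10.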 The source made the active and inactive calls.

The test system of this assay is HCC-2998 colon. Put plainly: NCI-60 one-dose screen, 48 h (100 = growth as untreated, 0 = no growth, -100 = all killed). Conditions: 10 µM unless noted.
In the case of `O=S(=O)(NCCNc1nccc(-n2cnc3ccccc32)n1)c1ccc(Br)cc1`, the growth was 103% (inactive).

As for `NS(=O)(=O)c1ccc(Nc2nc(N/N=C/c3ccccn3)nc(Nc3ccccc3)n2)cc1`, the growth is -74.8% (active).

As for `NC(N)=Nc1ccc(Oc2cccc(Nc3ccc(Br)c(C(F)(F)F)c3)c2)cc1`, the growth is -28.1% (active).

For the molecule `O=c1[nH]c2ccccc2cc1CSc1ccccc1Nc1nccc(-c2ccc(Cl)cc2)n1`, the growth was 114% (inactive).

With `COc1ccccc1C(=O)Nc1cccc2c1C(=O)C(=O)C=C2`, the growth is 122% (inactive).

`CCO/C=N/C1=C(C#N)C(c2ccc(F)cc2)c2sc3c(C)cccc3c2O1` (centres undefined): the growth is 18.7% (inactive).

Turning to `O=C(NNc1nc2cc(F)ccc2n2c(CN3CCCC3)ccc12)c1cnccn1`, the growth is 35.7% (inactive).

On to `COc1cc(-c2nn(C(C)(C)C)cc2-c2ccnc(NCCCNS(=O)(=O)c3ccccc3)n2)ccc1Cl`, for which the growth was 95.6% (inactive).

With `O=C(NCc1ncc[nH]1)c1ccc(-c2nc3ccc4[nH]ncc4c3c3c2CCCC3)cc1`, the growth is 12.8% (inactive).

Take `O=C(NNc1nc2cc(F)ccc2n2c(CO)ccc12)c1cnccn1`: the growth is 44.5% (inactive).

On to `O=[N+]([O-])c1cc(/C=N/Nc2nc(N/N=C/c3ccc(Cl)c([N+](=O)[O-])c3)nc(N3CCCCC3)n2)ccc1Cl`, for which the growth was 67.4% (inactive).

On to `COc1c(N2CC3CCCNC3C2)c(F)cc2c(=O)c(C(=O)N/N=C/c3ccccc3)cn(C3CC3)c12` (centres undefined), for which the growth is 113% (inactive).

In the case of `O=C(CNc1nc(-c2cccc([N+](=O)[O-])c2)cs1)Nc1cccc(Cl)c1`, the growth is 115% (inactive).

Turning to `O=S(=O)(NCCNc1nccc(-n2cnc3ccccc32)n1)c1ccc(C(F)(F)F)cc1`, the growth is 80.5% (inactive).

As to `CC(C)(C)c1ccc(C(=O)Nc2sc3c(c2C(N)=O)CC/C(=N\O)C3)cc1`, the growth is 34.3% (inactive).

`CC(=O)c1nnn(-c2c(C(=O)n3nc(C)cc3C)sc(=S)n2-c2ccccc2)c1C`: the growth was 114% (inactive).

For `CNC(=O)c1c(NC(=O)c2ccccc2C(F)(F)F)sc2c1CCC(=O)C2`, the growth was 62% (inactive).

As for `O=C(NNc1nc2cc(F)c(F)cc2n2cccc12)c1cnccn1`, the growth is 40.9% (inactive).

Take `COc1cc(Nc2c(C#N)cnn3cc(-c4cnn(CC(C)(C)O)c4)cc23)ccc1Cl`: the growth is 84.8% (inactive).

As to `CCCCCCCn1cc2c(N[C@H](C)c3ccccc3)ncnc2n1`, the growth was 116% (inactive).

On to `O=C(Cn1cc(-c2ccccc2)nn1)Nc1nc(-c2ccc(Cl)cc2)cs1`, for which the growth is 105% (inactive).

As to `CCOC(=O)C(=O)CC(=O)N1C(=S)NC(=O)C1CC(C)C` (centres undefined), the growth is 97.8% (inactive).

For `O=C1Nc2ccccc2/C1=C/c1ccc(CO)n1-c1ccc(Cl)cc1`, the growth was 78.3% (inactive).

For the molecule `CCO/C=N/C1=C(C#N)C(c2ccc(OC)cc2)c2sc3c(CC)cccc3c2O1` (centres undefined), the growth was 44.3% (inactive).

Consider `O=C1[C@@H]2Cc3c([nH]c4ccccc34)[C@H](c3c(Cl)cccc3Cl)N2C(=O)CN1C1CCN(CC2CCCCC2)CC1`, for which the growth was 73.4% (inactive).

In the case of `Cc1nn(-c2ccccc2)c2ncnc(N/N=C/c3cccc(O)c3)c12`, the growth was 72.6% (inactive).

Consider `CS(=O)(=O)Nc1cc(-c2ccc3ncc(C#N)c(NCc4cccc(F)c4)c3c2)cnc1Cl`, for which the growth was -25.1% (active).

Take `Cc1ccc(-n2cc(/C=C/C(=O)c3ccc(O)cc3)c(-c3ccc(S(C)(=O)=O)cc3)n2)cc1`: the growth was 104% (inactive).

Turning to `CC1(C)NCCC[C@]2(C)[C@H]3C/C(=N\O)C4[C@@H]5C[C@@](C)(CO)CC[C@]5(C)CC[C@@]4(C)[C@]3(C)CC[C@@H]12` (some centres undefined), the growth was 105% (inactive).

As for `C#CCNC1CCC(c2csc(C#C)n2)=C1C` (centres undefined), the growth is 107% (inactive).

Regarding `NS(=O)(=O)c1ccc(Nc2nc(Nc3ccccc3)nc3nnc(SCC(=O)NC4CCCCC4)n23)cc1`, the growth was 109% (inactive).

Turning to `O=C(CNc1nc(-c2cccc([N+](=O)[O-])c2)cs1)Nc1cccc([N+](=O)[O-])c1`, the growth was -55.9% (active).

Turning to `O=C(CSc1nc2ccccc2c(=O)n1-c1ccc(Cl)cc1)N/N=C/c1ccc(N2CCCCC2)cc1`, the growth was 118% (inactive).

`O=C(c1ccc(Cl)cc1)C1[C@H](c2ccc(Cl)cc2)[C@@H](c2ccccc2)NC12C(=O)Nc1ccccc12` (some centres undefined): the growth was 34.5% (inactive).

Take `CC(=O)c1ccc(Nc2nc(SCC(C)C)nc(-c3ccc(F)cc3)c2C#N)cc1`: the growth is 119% (inactive).

For the molecule `Fc1ccc(-c2cc3nc(C(Cl)Cl)nc(-c4ccc(F)cc4)n3n2)cc1`, the growth was -45.8% (active).

`CNc1ncc2cc(-c3ccc(-c4ncccc4F)cc3Cl)c(=O)n(CC3OCC(N)CO3)c2n1` (centres undefined): the growth is 100% (inactive).

As to `C#C[C@]1(O)CC[C@H]2[C@@H]3CC=C4c5sc(-c6ccc7c(c6)OCO7)nc5CC[C@]4(C)[C@H]3CC[C@@]21C`, the growth was 34% (inactive).

As to `C=CCn1c(SCC(=O)Nc2ccc(C(=O)/C=C/c3ccc(C)cc3)cc2)nnc1-c1c[nH]c2ccccc12`, the growth was 102% (inactive).
